Screens: PubChem, National Center for Advancing Translational Sciences (NCATS)
An excerpt weighted towards active compounds, which were near 1.5% of everything screened.
BRCA1 expr act: BRCA1 expression activation | MCF7-BRCA1-FFLuc reporter, luminescence, 48 h; response scale: scaled: vehicle 0%, 10 µM genistein 100% | Potency, µM (series often up to 46.1 µM), for the others: top-dose activation, actives largely listed as activators | 380,000 compounds, 1.1% hits | AID 624202; also: potency is read from the fitted curve at half-maximal effect; nearly all actives have a fitted effect of over 80% in size
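Cells: MCF7-BRCA1-FFLuc, 2000/well. Exposure: 48 h, 37 °C, 5% CO2. Read: luminescence, 15 min post-substrate. Controls: genistein 10 microM (maximal activation), DMSO (neutral).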
IL-2 act: IL-2 activation. IL-2 activation reporter assay, cell-based qHTS; stimulated with anti-CD3/CD4/CD28 beads; in transgenic mouse T cells. activation, % (series mostly up to about 46 µM). 360,000 compounds, 0.065% hits; in the data active = activation above about 50%; inconclusive = mostly about 30% to 49%; also: 0% is about no effect
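First, unstimulated transgenic mouse T cells were exposed to compound for 60 min. Next, anti-CD3/anti-CD4-coated beads with anti-CD28 were added. Finally, after 18 h at 37 degrees C, EGFP and DsRed were imaged.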
mIDH1 inhibitor: inhibitors of human mutant IDH1 R132H | Potency, µM (highest dose often 76.6 µM), for the others: top-dose activity change, negative = inhibition, actives largely listed as inhibitors | O75874 | 390,000 compounds, 0.093% hits | IDH1-R132H enzyme, NADPH consumption, diaphorase/resazurin fluorescence; also: potency is read from the fitted curve at half-maximal effect; % is scaled to controls: 0 for no effect and ±100 for the full control effect; nearly all actives have a fitted effect of over 65% in size
Target sequence (O75874 whole entry R132H, stated change not applied): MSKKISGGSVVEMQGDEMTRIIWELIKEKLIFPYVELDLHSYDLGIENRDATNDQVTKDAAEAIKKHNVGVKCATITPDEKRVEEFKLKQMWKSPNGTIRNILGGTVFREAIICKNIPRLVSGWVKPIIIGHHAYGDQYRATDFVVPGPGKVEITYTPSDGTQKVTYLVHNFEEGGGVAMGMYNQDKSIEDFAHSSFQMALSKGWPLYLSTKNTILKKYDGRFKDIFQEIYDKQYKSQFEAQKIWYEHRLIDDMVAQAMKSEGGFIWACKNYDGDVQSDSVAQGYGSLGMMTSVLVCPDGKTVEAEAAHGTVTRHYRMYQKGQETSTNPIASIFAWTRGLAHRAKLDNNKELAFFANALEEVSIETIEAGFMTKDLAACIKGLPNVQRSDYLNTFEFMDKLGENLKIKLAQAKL
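IDH1-R132H (0.5 ug/mL dispensed) in pH 7.5 Tris buffer was preincubated 30 min with compound, then given a substrate mix of 0.016 mM NADPH and 2 mM alpha-KG for 80 min at room temperature; remaining NADPH was read by diaphorase/resazurin fluorescence.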
gsp ag: activates gsp, the McCune-Albright syndrome mutation; 340,000 compounds, 0.13% hits; gsp mutant cells, cAMP HTRF, 30 min; Potency, µM (titrated, usually from 76.9 µM), inactives show at the highest dose activation (cAMP increase), actives largely listed as activators; AID 624287; active = well fitted activation curve with a large enough effect; inconclusive = small, poorly fitted or top-dose-only effect, or another doubt; inactive = no such curve, though single readings can be large or run the other way; cell line not stated here;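 also: phosphodiesterase inhibitor Ro 20-1724 added with compounds to block cAMP breakdown; potency is read from the fitted curve at half-maximal effect; nearly all actives have a fitted effect of over 60% in size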
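Cells stably selected in G418 were plated at 2000/well, grown 16-24 hr, then given compounds in DMSO with the PDE inhibitor […] (300 uM solution added) for 30 min at 37C; cAMP was read by HTRF.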
gsp antag: gsp mutant antagonism | AID 624288 | Potency, µM (series often up to 76.9 µM), for the others: top-dose activity change, negative = inhibition, hits mostly inhibitors | gsp-mutant cells, cAMP HTRF, 30 min | 340,000 compounds, 0.4% hits; calls by dose curve; cell line not stated here;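 also: intracellular cAMP measured with PDE inhibitor Ro 20-1724 present during compound exposure; potency is read from the fitted curve at half-maximal effect; % is scaled to controls: 0 for no effect and ±100 for the full control effect; nearly all actives have a fitted effect of over 65% in size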
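HTRF cAMP read-out (cAMP-d2 plus anti-cAMP antibody-K in lysis buffer, 30 min RT). Before lysis, cells are exposed to compounds with […] for 30 min at 37C in DPBS containing Ca/Mg, BSA and Tween 20.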
* = called active by the depositor; ? = inconclusive; · = no result given; ! = not active in a repeat; [ ] = another dose, or the depositor's remark. Unless noted, calls follow the shape of the dose curve; as a rule, active = well fitted curve in the direction sought with a large enough effect; inconclusive = small, poorly fitted or top-dose-only effect, or another doubt; inactive = no such curve, though single readings can be large; an effect the other way counts as inactive or inconclusive.

SMILES	BRCA1 expr act	IL-2 act	mIDH1 inhibitor	gsp ag	gsp antag
CCCCCc1ccc(-c2ccc(OC)cc2)nc1	8.9µM*	-1	9%	?	-1%
COc1ccc(-c2noc(Cc3cccs3)n2)cc1	13µM*	1	7%	19%	1%
C#CC(C)(C)NS(=O)(=O)c1cc(-c2nnc(Nc3ccc(C)cc3)c3ccccc23)ccc1C	-59%	·	19%	·	·
Fc1ccc(Nc2nc(-c3cccc(Cl)c3)c3c(n2)-c2ccccc2OC3)cc1	·	·	-7%	·	·
Cc1ccc(Nc2nc(N)nc(CSc3nc(C)cc(C)n3)n2)cc1	-16%	1	1%	1%	18%
COc1cccc(-c2cc(C(=O)NCc3ccco3)no2)c1	7.9µM*	-2	4%	9%	13%
O=C1C(SCCO)=C(SCCO)C(=O)c2ccccc21	-79%	1	25%	·	35µM*
COc1ccc(C(=O)NCCSC2CCCCC2)cc1	1.8µM*	0	3%	23%[15.4 µM]	7%
O=c1c2c3c(sc2nc2n1N=C(c1cccs1)CS2)CCCC3	1.3µM*	0	-7%	3%	2%
O=C(NCCCN1CCOCC1)c1sc2ccccc2c1Cl	11µM*	-2	3%	-22%	2%
N#Cc1c(-c2cccs2)nc(SCc2ccc(Cl)cc2)[nH]c1=O	-8%	1	-2%	73%[15.4 µM]	16%
Cc1cc(NC(=O)CSc2nc3ccsc3c(=O)n2Cc2ccccn2)n[nH]1	5.6µM*	2	-2%	19%	7%
O=C(Nc1nc(-c2ccccc2)cs1)c1cccc([N+](=O)[O-])c1	-2%	4	-7%	6%	50µM*
Cc1ccc(OCc2cc(C(=O)N3CCc4[nH]cnc4C3c3ccccn3)no2)cc1C (configuration not stated)	-1%	-2	6%	-17%	4%
Cc1ccc(F)cc1CNC(=O)c1cc(COc2ccc3ncccc3c2)on1	-37%	0	-7%	-42%	?
Cc1ccc2c(c1)N=C(c1ccccc1)CC(C(Cl)Cl)=N2	-41%	-1	13%	20%[15.4 µM]	?
Cc1cccc2[nH]c3c(N4CCC5(CC4)OCCO5)ncnc3c12	-92%	-3	14%	-17%	-20%
COc1ccc(-c2cn3nc(SCC(=O)NC4CCCCC4)ccc3n2)cc1	1.3µM*	-4	22%	5%[15.4 µM]	-3%
Nc1nc(CSC(=S)N2CCOCC2)nc(Nc2ccccc2)n1	?	1	3%	6%[15.4 µM]	0%
CC(=O)NC(Cc1ccc(I)cc1)C(=O)NCC(N)C(=O)c1ccccc1 (configuration not stated)	-21%	·	·	·	·
CC(=O)NCCNC(=O)CCCc1nnc2n(CCC(C)C)c(=O)c3sccc3n12	·	·	-9%	·	·
O=C(Nc1ccc2ncccc2c1)c1cc(Cl)ccc1Cl	7.9µM*	-2	-14%	11%	1%
O=c1oc2ccccc2c(Nc2ccc(Cl)cc2)c1[N+](=O)[O-]	-49%	0	-4%	-6%	28µM*
O=C(NCCc1ccc(F)cc1)Nc1ccc2c(c1)OCO2	13µM*	17	1%	?	0%
CC(C)C(=O)Nc1cccc(NC(=O)c2cc3ccccc3o2)c1	10µM*	-3	14%	11%	-27%
SMILES	BRCA1 expr act	IL-2 act	mIDH1 inhibitor	gsp ag	gsp antag
CCCCN1C(=O)C2C(c3ccc(OC)cc3O)NC(CC(C)C)(C(=O)O)C2C1=O (configuration not stated)	1%	-3	-7%	-8%	8.9µM*
CCC(=O)Nc1nnc(S(=O)(=O)N(C)Cc2ccccc2)s1	·	·	-18%	·	·
C[C@@]12C(=O)N(c3ccc(C(F)(F)F)cc3)C(=O)N1[C@@H]1c3ccccc3OC[C@@H]1[C@H]2c1ccccc1	-29%	0	-1%	·	32µM*
CN1CCN(CCC(=O)Nc2ccc(OCc3ccccc3)cc2)CC1	11µM*	-1	3%	-26%	6%
COc1ccc(C(=O)N2CCn3c2nc2ccccc23)cc1	13µM*	-1	-5%	4%[15.4 µM]	-8%
COc1ccc(N2CCN(c3ncnc4onc(C)c34)CC2)cc1	·	·	-16%	·	·
COc1ccccc1N1CCN(C(=O)CNC(=O)c2cn(-c3ccccc3OC)c(=O)c3ccccc23)CC1	65%	0	3%	-24%	-21%
Cc1ccc(C)c(CSc2nnc(-c3ccccn3)n2N)c1	11%	-2	7%	17%	-2%
COc1ccc(NC(=O)Nc2ccc(O)c3ccccc23)cc1	-29%	0	7%	0%	10%
Nc1nc(=S)[nH]c2n[nH]nc12	-12%	·	·	·	·
CCOC(=O)c1oc2ccc(/C=N/O)c(Cl)c2c1C	7.1µM*	-6	2%	6%[15.4 µM]	7%
O=S(=O)(c1cccs1)N1CCCc2cccc(O)c21	13µM*	0	26%	-15%	-14%
CC(Cc1ccccc1)N1CCCC1=O (configuration not stated)	-5%	-5	2%	-15%	11%
CCN1CCc2c(sc(NC(=O)c3ccc(S(=O)(=O)N(C)c4ccccc4)cc3)c2C(=O)NC)C1	-3%	-1	5%	?	?
Cc1ccc(NC(=O)c2c3c(nc4ccccc24)C(=O)N(C2CCCCC2)C3)cc1F	·	·	0%	·	·
Cc1snc(SCC(=O)c2ccc(F)cc2)c1C#N	8.9µM*	-1	2%	7%[15.4 µM]	14%
O=C(Nc1ccc(N2CCCCCC2)cc1)c1ccc[nH]1	1.4µM*	-1	-2%	?	-4%
CCn1c(CN2CCCCC2)nc2cc(NC(=O)c3ccc([N+](=O)[O-])cc3)ccc21	·	·	-5%	·	·
CCCCn1nc(NC(=O)CCC)c2cc3cc(OC)ccc3nc21	13µM*	-5	13%	0%[15.4 µM]	-7%
CS(=O)(=O)Nc1ccc2c(c1)[C@H]1C[C@H](CC(=O)NCc3ccccc3)O[C@H](CO)[C@H]1O2	19%	1	-2%	?	·
Cc1ccc(NC(=O)COC(=O)c2ccccc2OCC(=O)Nc2ccc(Br)cc2)c(Br)c1	9%	·	·	·	·
Cc1cccc(NC(=O)c2c(N)sc3c2CCC(C)C3)c1 (configuration not stated)	·	·	-5%	·	·
CC(C)(C)Cc1nnc(NC(=O)c2ccc([N+](=O)[O-])cc2)s1	5.6µM*	1	4%	6%[15.4 µM]	4%
CCC(=O)c1ccc(-c2ccccc2)cc1	13µM*	8	5%	0%	-1%
O=C(Nc1ccccc1Cl)NC1CCCCCCC1	14µM*	1	6%	4%	-14%
